# Measured values as given in PubChem BioAssay AID1851 (National Center for Advancing Translational Sciences (NCATS), 2009).
# Out of some 16,000 compounds screened, about 5,100 (32%) were called active. Inconclusive results (about 25%) are left out. The list shows a part of the results. Unmarked numbers belong to inactive results. The call rests on the fitted dose curve; in most records, active means well fitted curve in the direction sought with a large enough effect; inconclusive means small, poorly fitted or top-dose-only effect, or effect the other way; inactive means no such curve, though single readings can be large or run the other way.
# Target: Cytochrome P450 3A4 (Homo sapiens) (UniProt P08684)
# Test: Cytochrome panel assay with activity outcomes
# Conditions: recombinant CYP, pro-luciferin dealkylation, luminescence, p450-cyp3a4; series mostly up to 57.1 µM; activity, negative = inhibition: at the top concentration
# Method: The P450 gene superfamily is involved in the metabolism and clearance of xenobiotics. This assay used various human CYP P450 isozymes to measure the dealkylation of various pro-luciferin substrates to luciferin. The luciferin is then measured by luminescence after the addition of a luciferase detection reagent. Pro-luciferin substrate concentration in the assay was equal to its KM for its CYP P450 isozyme. Inhibitors and some substrates limit the production of luciferin, and decrease measured luminescence.
# NCGC Assay Protocol Summary:
# 1, Reagent, 2 uL, Isozyme and Pro-Luciferin
# 2, Library compounds, 23 nl, 40 uM to 0.24 nM dilution series
# 3, Controls, 23 nl, Isozyme specific inhibitor
# 4, Reagent, 2 uL, NADPH regeneration solution
# 5, Incubation time, 60 min, Isozyme specific temperature
# 6, Reagent, 4ul, Detection reagent
# 7, Incubation time, 20 min, Isozyme specific temperature
# 8, Detection, 1 sec, ViewLux luminescent read
# The luciferase-based P450-GloTM Screening Systems were obtained from Promega (Madison, WI) for CYP 1A2 (V9770), CYP 2C9 (V9790), CYP2 C19 (V9880), CYP 2D6 (V9890), and CYP 3A4 Luciferin-PPXE (V9910) and were adapted for 1,536-well microplates and an automated protocol. The control compounds furafylline for 1A2 (F124), sulfaphenazole for CYP 2C9 (S0758), ketoconazole for CYP 2C19 (K1003), quinidine for 2D6 (Q3625), and ketoconazole for 3A4 (K1003) were purchased from Sigma Aldrich (St. Louis, MO). Recombinant P450 enzymes were obtained from baculovirus constructs expressed in insect cells (BD/Gentest).
# Medium-binding white solid Kalypsys plates used. Mixtures kept on ice. 1A2: 10 nM 1A2, 100 uM Luc-ME, 100 mM KPO4; 2C9: 10 nM 2C9, 100 uM Luc-H, 25 mM KPO4; 2C19: 5 nM 2C19, 10 uM Luc-H EGE, 50 mM KPO4; 2D6: 5 nM 2D6, 30 uM Luc-ME EGE, 100 mM KPO4; 3A4: 10 nM, 25 uM Luc-PPXE. All amounts are reflected in their final concentration, working concentration is 2x.
# NADPH regeneration solution: 1.3 mM NADP+, 3.3 mM glucose-6-phosphate, 3.3 mM MgCl2, 0.4 U/mL glucose-6-phosphate dehydrogenase for all isozymes, 200 mM KPO4 for 3A4. Mixture prepared at RT but kept on ice during automated run.
# RT incubation in auxilliary plate hotel for 1A2, 2D6, and 3A4; 37C for 2C9 and 2C19.
# Keywords: P450, CYP1A2, CYP2C19, CYP2C9, CYP2D6, CYP3A4, Luciferase, MLSMR, MLSCN, NIH Roadmap, qHTS, NCGC
# On the % scale 0 is the no-effect control and ±100 the full control effect.
# Chain of Cytochrome P450 3A4 (Homo sapiens) (P08684 whole entry, looked up): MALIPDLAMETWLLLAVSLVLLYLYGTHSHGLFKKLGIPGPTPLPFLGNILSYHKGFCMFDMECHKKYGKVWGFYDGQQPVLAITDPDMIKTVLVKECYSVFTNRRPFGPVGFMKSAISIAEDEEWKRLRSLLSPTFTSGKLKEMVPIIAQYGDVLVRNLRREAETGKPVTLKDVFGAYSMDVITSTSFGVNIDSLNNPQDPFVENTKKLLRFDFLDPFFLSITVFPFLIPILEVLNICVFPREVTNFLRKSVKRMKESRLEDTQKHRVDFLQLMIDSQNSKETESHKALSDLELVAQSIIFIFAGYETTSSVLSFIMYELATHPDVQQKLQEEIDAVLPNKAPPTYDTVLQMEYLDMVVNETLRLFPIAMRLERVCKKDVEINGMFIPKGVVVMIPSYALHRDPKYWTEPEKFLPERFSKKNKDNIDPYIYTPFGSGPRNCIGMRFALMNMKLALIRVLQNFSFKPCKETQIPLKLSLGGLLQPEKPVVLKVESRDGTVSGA
Compound,AC50,"activity, negative = inhibition"
CN1CCN(c2ccc([N+](=O)[O-])c(N/N=C3\CN4CCC3CC4)c2)CC1,–,11.8%
NC[C@@H](Cc1ccccc1)P(=O)(O)O,–,-4.81% [at 11.4 µM]
CC[C@@H](CO)NC(=O)[C@H]1C=C2c3cccc4c3c(cn4C)C[C@H]2N(C)C1,–,-23.2%
O=C(O)CC[N+](=O)[O-],–,-3.73%
O=c1[nH]c(=O)n(CCc2ccc(F)cc2)c(O)c1C=NCCCN1CCOCC1,11.2 µM (active),–
CCCCn1c(O)c(C(CC)=Nc2ccc(OC)cc2OC)c(=O)[nH]c1=O,7.94 µM (active),–
CCOCCN1CCC(OC(C)=O)C(C)C1 (stereo not drawn),–,-5.63%
NC(=O)c1ccc(C(=O)Nc2ccc([As](=O)(O)O)cc2)cc1,–,8.53% [at 11.4 µM]
CNCCc1c[nH]c2ccc(O)cc12,–,-6.65%
FC(F)(F)c1nc2ccc(SSc3ccc4nc(C(F)(F)F)[nH]c4c3)cc2[nH]1,–,4.91% [at 11.4 µM]
COc1ccc2[nH]c3c(c2c1)CCNC3,–,-20.9%
C[C@H]1CC[C@@]2(NC1)O[C@@H]1C[C@H]3[C@@H]4CC[C@@H]5C[C@@H](O)CC[C@@]5(C)[C@@H]4CC[C@]3(C)[C@@H]1[C@@H]2C,–,-6.73% [at 25.6 µM]
COCCCNC(=S)NC1CC2CCCC(C1)N2Cc1cccs1 (stereo not drawn),–,2.48%
CCS(=O)(=O)Nc1cccc(C(=C2CCCCC2)c2cnc[nH]2)c1,0.316 µM (active),–
Cc1cc[c]([Sb]2[O][C@H]([C@H](O)[C@H](O)C(=O)O)[C@@H](CO)[O]2)cc1,–,0.934% [at 11.4 µM]
Cc1ccc(C(=O)C2C(=O)c3ccccc3C2=O)cc1,–,-18.3% [at 11.4 µM]
O=C(COc1ccc2ccccc2c1)N1CCN(CC2CC3C=CC2C3)CC1 (stereo not drawn),12.6 µM (active),–
Clc1ccc(C(c2ccc(Cl)cc2)n2cc[n+](C[C@@H](OCc3ccc(Cl)cc3Cl)c3ccc(Cl)cc3Cl)c2)cc1,15.8 µM (active),–
CN(C)CCC(=O)[C@@]1(O)CC[C@H]2[C@H]3CC=C4C[C@@H](O)CC[C@]4(C)[C@H]3CC[C@]21C,–,-0.253% [at 11.4 µM]
Cc1c(C(=O)c2ccc3ccccc3c2)c2cccc3c2n1[C@H](CN1CCOCC1)CO3,7.94 µM (active),–
C[C@@]12CC[C@@H]3[C@H](CCC4=CC(=O)CC[C@]43C)[C@@H]1CC[C@@H]2C(=O)COS(=O)(=O)c1ccc(Br)cc1,–,20.5% [at 11.4 µM]
O=C(CCN1CC2CCC(CC2)C1)c1cccs1,–,-19.3% [at 11.4 µM]
CCOC(=O)[C@@H]1[C@@H]2c3ccccc3-c3ccccc3[C@H]2C[C@H]1O,–,-1.52% [at 11.4 µM]
CC(C)CN1CC2(CCN(C(=O)Oc3ccccc3)CC2)C1,–,-5.86%
O=C(O)Cc1cccnc1C(=O)O,–,-4.82%

Compound,AC50,"activity, negative = inhibition"
CNC(C)(C)Cc1ccccc1,–,-9.59% [at 25.6 µM]
CN1CC[C@@]2(CCCN(C(=O)Oc3ccccc3)C2)C1,12.6 µM (active),–
C[N+](C)(C)[C@H](Cc1c[nH]c(=S)[nH]1)C(=O)O,–,-1.29% [at 11.4 µM]
CNCCCc1ccccc1,–,-2%
CCn1cnc2c(Nc3cccc(Cl)c3)nc(N[C@@H]3CCCC[C@H]3N)nc21,12.6 µM (active),–
CC[N+](CC)(CCCNC1=CC(=O)C(NCCC[N+](CC)(CC)Cc2ccccc2)=CC1=O)Cc1ccccc1,–,-14%
CC[C@@H](CO)Nc1nc(NCc2ccccc2)c2ncn(C(C)C)c2n1,12.6 µM (active),–
N[C@H](Cc1c[nH]c2ccccc12)P(=O)(O)O,–,-2.01% [at 11.4 µM]
C[C@@]12CC[C@H]3[C@@H](CC=C4C[C@H](OS(=O)(=O)O)CC[C@]43C)[C@H]1CCC2=O,–,-14.9%
CC(C)CC(=O)C[C@H](O)C(Cl)(Cl)Cl,–,1.61% [at 11.4 µM]
CC(=O)OCC1=C(C(=O)[O-])N2C(=O)[C@@H](NC(=O)CCC[C@@H](N)C(=O)[O-])[C@@H]2SC1.[Zn+2],–,2.83%
O=C(Cn1ncc2ccsc2c1=O)N1CCC2(CC1)OCCO2,–,-18.2%
CN(C)CCN(C)CCc1ccc(Cl)c(Cl)c1,–,-44.5%
CCCN[C@@H]1CCc2c(OC)cccc2[C@@H]1C,–,-22.1%
CCN1CCN(c2ccc(NC(=O)C(C)C)cc2Cl)CC1,–,2.04%
C[C@@H]1Cc2cc3c(cc2C(c2ccc(N)cc2)=NN1)OCO3,2.51 µM (active),–
Nc1nc(N)c2nc(CNc3ccc(C(=O)N[C@H](CCC(=O)O)C(=O)O)cc3)cnc2n1,–,4.59%
CC(=O)N1CCC2(CC1)CC(=O)c1cc(OCC(=O)N3CCN(C)CC3)ccc1O2,–,11.2%
NCCc1ccc(S(=O)(=O)O)cc1[N+](=O)[O-],–,-7.4% [at 11.4 µM]
O=c1[nH]cnc2[nH]cc(CN3CCCCC3)c12,–,-10.7% [at 11.4 µM]
CC1(C)CCC(C)(C)c2c1ccc(O)c2Cc1c(O)ccc2c1C(C)(C)CCC2(C)C,–,-26.4% [at 11.4 µM]
CNCCc1cnc[nH]1,–,-27.6%
CC(C)COC(=O)OCN1C(=O)CN(CCN2CC(=O)N(COC(=O)OCC(C)C)C(=O)C2)CC1=O,25.1 µM (active),–
CCCN(CCC)[C@@H]1CCc2c(OC)cccc2[C@@H]1C,–,-4.58%
CN(C)C(=O)Oc1cccc([N+](C)(C)C)c1,–,-6.77%

Compound,AC50,"activity, negative = inhibition"
COc1ccc(C[C@@H](N)c2ccc(OC)cc2)cc1,–,-30.1% [at 11.4 µM]
c1csc(CN2CC3(CCNCC3)C2)n1,–,inactive
Cc1ccccc1-c1nc(CS(=O)CC(=O)N2CCC3(CC2)OCCO3)c(C)o1 (stereo not drawn),–,18.8%
OCc1cnc[nH]1,–,-11.1%
CCN1C[C@]2(COC(=O)c3ccccc3N3C(=O)C[C@H](C)C3=O)CC[C@H](OC)[C@@]34[C@@H]5C[C@H]6[C@H](OC)[C@H]5[C@](O)(C[C@@H]6OC)[C@@](O)([C@@H](OC)[C@@H]23)[C@@H]14,–,-19.7%
Cc1ccccc1-c1cncnc1NCCc1cnc[nH]1,0.631 µM (active),–
O=C1NC(=S)NC(=O)C1=Cc1cccc2cc3ccccc3cc12,–,-17.5% [at 11.4 µM]
Cc1o[nH]c(=O)c1C[C@@H](N)C(=O)O,–,-12.3%
C[C@]12N[C@@H](Cc3ccccc31)c1ccccc12,–,inactive
c1cc(CN2CCCC3(CCNCC3)C2)ccn1,15.8 µM (active),–
CCOP(=O)(OCC)c1nc(/C=C/c2ccccc2)oc1NCc1ccccc1,14.1 µM (active),–
C=Cn1ccnc1P(=S)(c1nccn1C=C)C1CCCCC1,1.26 µM (active),–
C[C@@H](COc1ccccc1)N(CCCl)Cc1ccccc1,–,-18.7% [at 25.6 µM]
CN(C)CCCNc1c2c(nc3ccc(Cl)cc13)CCCC2,–,0.971% [at 11.4 µM]
CN[C@H](Cc1ccccc1)c1cccc(OC)c1O,–,-2.26% [at 11.4 µM]
COC(=O)N1CCC2(CCCN(C)C2)CC1,–,-17.8%
Cc1ccc(S(=O)ON2CCC(C(=O)O)(c3ccccc3)CC2)cc1 (stereo not drawn),–,-0.254% [at 11.4 µM]
CN1C(=O)C(C2c3ccccc3C(=O)N2Cc2ccc([N+](=O)[O-])cc2)C(=O)N(C)C1=O (stereo not drawn),–,-20.1% [at 11.4 µM]
C[C@]12CCC3c4ccc(OCC(=O)O)cc4CCC3C1CCC2=O (stereo partly drawn),–,-8.48% [at 11.4 µM]
CC(N)Cc1ccccc1Sc1ccc(O)cc1 (stereo not drawn),–,13.2% [at 2.29 µM]
O=C(Nc1cccc(F)c1)N1CCCC2(CCN(C(=O)Oc3ccccc3)CC2)C1,15.8 µM (active),–
CN(C)c1ccc(NC(=O)CN2C(=O)CN=C(c3ccccc3)c3ccccc32)cc1,4.47 µM (active),–
CC(O)(CS(=O)(=O)c1ccccc1)C(=O)Nc1cccc(C(F)(F)F)c1 (stereo not drawn),4.47 µM (active),–
NO,–,4.33%
CN1CCC2(CC1)CCN(C(=O)Oc1ccccc1)CC2,–,-5.53%

Compound,AC50,"activity, negative = inhibition"
C[C@@H]1O[C@H](OC2[C@@H](O)[C@H](O)C(O)[C@H](O)[C@H]2O)[C@@H](N)C[C@@H]1N=C(N)C(=O)O (stereo partly drawn),–,2.45% [at 11.4 µM]
NCC[C@H](O)C(=O)N[C@H]1C[C@@H](N)[C@@H](O[C@H]2O[C@@H](CN)[C@@H](O)[C@@H](O)[C@@H]2N)[C@@H](O[C@H]2O[C@@H](CO)[C@@H](O)[C@@H]2O)[C@@H]1O,–,-10.2% [at 25.6 µM]
CS(=O)(=O)Nc1ccc(Cc2noc(-c3ccc4[nH]cc(CCN)c4c3)n2)cc1,15.8 µM (active),–
CO[C@@H](C)[C@](O)(C(=O)OCC1=CCN2CC[C@@H](O)[C@H]12)C(C)C,–,-1.31% [at 25.6 µM]
C#C[C@@]1(O)CC[C@@H]2[C@@H]3CCC4=CC(=O)CC[C@@]4(C)[C@H]3CC[C@]21C,–,-13.5% [at 25.6 µM]
Nc1ncnc2c1ncn2[C@@H]1O[C@@H](COP(=O)(O)CP(=O)(O)OP(=O)(O)O)[C@H](O)[C@@H]1O,–,-7.46%
C[As+](C)(c1ccc(Br)c([N+](=O)[O-])c1)c1ccc(Br)c([N+](=O)[O-])c1.O=[N+]([O-])O,–,-4.86% [at 11.4 µM]
O=C(O)c1cc[c]([Hg][S]c2ncnc3nc[nH]c23)cc1,–,-15.7% [at 11.4 µM]
c1ccc2c(c1)[I+]c1ccccc1-2,3.16 µM (active),–
CCCN(CCC)CCc1c[nH]c2ccc(C(N)=O)cc12,–,11.3%
S=P(C1CCCCC1)(C1CCCCC1)[C@H](c1cccnc1)N1CCCC1,3.16 µM (active),–
C[C@@H]1[C@H]2C=C[C@@H]1[C@@H](c1c3ccc(=O)c(O)c-3oc3c(O)c(O)ccc13)[C@@H]2C(=O)O,–,-0.366% [at 11.4 µM]
COCCn1c(SCc2nc3sc(C(=O)OC)c(C)c3c(=O)[nH]2)nc2ccccc21,3.55 µM (active),–
CCCN1CC[C@@H]2c3cc(O)ccc3CC[C@H]21,–,-8.01%
CCn1c(O)c(C(c2ccccn2)c2c(O)n(CC)c(=S)[nH]c2=O)c(=O)[nH]c1=S,–,inactive
CC(C)(O)/C=C\C(=O)[C@](C)(O)[C@H]1[C@H](O)C[C@]2(C)[C@@H]3CC=C4[C@@H](C=C(O)C(=O)C4(C)C)[C@]3(C)C(=O)C[C@@]12C,0.398 µM (active),–
C[C@@H](Cc1cccc(C(F)(F)F)c1)NCCCc1ccccc1,5.01 µM (active),–
CCCCN1C(=O)/C(=C/c2ccc(N(C)C)cc2)C(=O)N(Cc2ccco2)C1=O,–,-12% [at 2.29 µM]
CC(=O)NCCc1c[nH]c2ccccc12,–,-21.8%
O=C(c1cc2cc3ccc(Cl)cc3nc2o1)N1CCC2(CC1)OCCO2,–,-25.6%
O=C(O)[C@H]1[O][Sb][O][C@@H](C(=O)O)C1O (stereo partly drawn),–,-10.4% [at 11.4 µM]
COc1cc(-c2ccc(=O)[nH]n2)ccc1OC(F)F,–,-23.6%
Cc1o[nH]c(=O)c1C[C@H](N)C(=O)O,–,inactive
